Source: PubChem (National Center for Advancing Translational Sciences (NCATS))
A selection: hits, their analogues and other compounds. The true share with any hit is near 9%.
BAZ2B block – inhibitors of human BAZ2B bromodomain | AlphaScreen BAZ2B-H3K14Ac peptide displacement | Potency, µM (top dose mostly 114 µM), for the others: top-dose activity change, negative = inhibition, hits mostly inhibitors | hit rate 4.4% among 360,000; further: on the % scale 0 is the no-effect control and ±100 the full control effect; nearly all actives have a fitted effect of over 60% in size
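Compounds, titrated to a top concentration of 110 uM, were incubated 30 min at room temperature with preformed BAZ2B/acetyl-K14 H3 peptide complex (50 nM each). Proximity signal was measured by AlphaScreen after 20 min with beads.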
PLK1 PBD inh – inhibitors of human PLK1 polo-box domain binding | P53350 | Plk1 PBD binding of FITC phosphopeptide, fluorescence polarization | Potency, µM, inactives show max response, negative = inhibition, most hits filed as inhibitors | hit rate 2.8% among 360,000 | AID 720504; further: series mostly up to about 57 µM; on the % scale 0 is the no-effect control and ±100 the full control effect; nearly all actives have a fitted effect of over 65% in size
ALOX12 inh – ALOX12 (human) lipoxygenase inhibition | purified 12hLO, xylenol orange hydroperoxide absorbance | Potency, µM (top dose mostly 108 µM), without a hit: at the top dose activity change, negative = inhibition, hits mostly inhibitors | hit rate 1.1% among 580,000; further: on the % scale 0 is the no-effect control and ±100 the full control effect
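Hydroperoxide product was detected by ferrous iron/xylenol orange as the 573 to 405 nm absorbance ratio. Arachidonic acid at 40 uM (final) was turned over for 30 min at room temperature by 150 nM human 12hLO, pH 7.0 Hepes buffer, after 15 min compound preincubation.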
G9a block – inhibitors of human histone lysine methyltransferase G9a; G9a H3K9 monomethylation, AlphaScreen, 2 h; Potency, µM (top dose mostly 102 µM), for the others: at the top dose activity, negative = inhibition, actives largely listed as inhibitors; hit rate 8.8% among 350,000; further: on the % scale 0 is the no-effect control and ±100 the full control effect; nearly all actives have a fitted effect of over 75% in size
Target sequence (Q96KQ7 913-1193 limits assumed): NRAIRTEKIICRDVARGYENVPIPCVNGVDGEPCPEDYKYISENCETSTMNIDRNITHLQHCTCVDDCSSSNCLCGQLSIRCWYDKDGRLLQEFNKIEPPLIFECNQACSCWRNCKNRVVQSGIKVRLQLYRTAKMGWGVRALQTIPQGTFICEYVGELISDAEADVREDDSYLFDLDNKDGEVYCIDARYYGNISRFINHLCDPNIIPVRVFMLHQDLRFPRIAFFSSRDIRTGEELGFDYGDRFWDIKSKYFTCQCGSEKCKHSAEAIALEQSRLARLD
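Quantitative HTS format: methyltransferase activity on a biotin-tagged H3K9 peptide is measured by AlphaScreen, using a rabbit anti-monomethyl-H3K9 antibody with streptavidin donor and anti-IgG acceptor beads. Final levels are 20 nM enzyme, 500 nM peptide, 20 uM SAM; 2 h RT.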
HP1b binding inh – inhibitors of HP1-beta chromodomain binding to methylated histone tails | P83916 | AlphaScreen HP1-beta / biotin-H3K9me3 peptide binding | Potency, µM (doses to about 114 µM), without a hit: top-dose activity change, negative = inhibition, hits mostly inhibitors | hit rate 0.56% among 390,000 | AID 540317; further: nearly all actives have a fitted effect of over 70% in size
Target sequence (P83916 whole entry, looked up): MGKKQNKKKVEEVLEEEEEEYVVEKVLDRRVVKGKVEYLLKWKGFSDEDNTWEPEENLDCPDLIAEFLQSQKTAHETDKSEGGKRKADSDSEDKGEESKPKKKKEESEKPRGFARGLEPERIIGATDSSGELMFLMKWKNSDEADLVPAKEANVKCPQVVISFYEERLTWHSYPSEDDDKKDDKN
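AlphaScreen: HP1-beta (50 nM) preformed 30 min with biotin-H3(1-18)K9me3 peptide (50 nM) in PBS pH 7.4, 0.01% Tween-20. Compound added for 30 min at RT, then streptavidin donor/nickel chelate acceptor beads (10 ug/mL) for 30 min.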
JMJD2A Tudor inh – JMJD2A Tudor domain (human) inhibition; AlphaScreen JMJD2A-Tudor / H3K4me3 peptide binding; Potency, µM (highest dose often 114 µM), for inactives: at the highest dose activity change, negative = inhibition, most hits filed as inhibitors; hit rate 4.4% among 390,000; further: on the % scale 0 is the no-effect control and ±100 the full control effect; nearly all actives have a fitted effect of over 50% in size
An asterisk follows results filed as active; u = inconclusive; x = not tested or not shown; ! = not active in a repeat; [ ] = dose if it differs, or a comment. The call rests on the fitted dose curve; in most records, active means well fitted curve in the direction sought with a large enough effect; inconclusive means small, poorly fitted or top-dose-only effect, or another doubt; inactive means no such curve, though single readings can be large; an effect the other way counts as inactive or inconclusive. Potency means the concentration at half of the fitted maximal effect.

SMILES | BAZ2B block | PLK1 PBD inh | ALOX12 inh | G9a block | HP1b binding inh | JMJD2A Tudor inh
O=C(N/N=C/c1ccco1)C1CC1c1ccccc1 (configuration not stated) | 50µM* | -21% | -30% | -20% | u | u
COc1ccc(NC(=O)C(CCSC)N2C(=O)c3ccccc3C2=O)cc1 (configuration not stated) | 17% | -19% | -4% | u | -12% | -14%
O=C1C2CC=C(Cl)CC2C(=O)N1CCC[n+]1ccccc1 (configuration not stated) | -1% | -1% | -32% | -4%[0.501 µM] | 41% | -14%
CC(=O)c1ccc(OCCCCN2CCCC2)cc1 | x | x | -62% | x | x | x
COc1ccc(NC(=O)C2CCC(CNS(=O)(=O)c3csc(C(N)=O)c3)CC2)cc1 (configuration not stated) | -11% | x | -28% | -8%[59 µM] | 21% | -5%
COc1ccc2c(ccc[n+]2CC(=O)c2ccc(C)cc2)c1 | 7% | -9% | 0% | x | 14% | -28%
COC(=O)c1cc(OC)c(OC)cc1NC(=S)N1CCN(C)CC1 | -2%[57.1 µM] | -10% | 20% | 24% | 4% | -12%
COCCCn1c(=S)[nH]c(C)c(C)c1=O | 10% | -11% | u | x | 27% | 22µM*
Cc1ccc(-c2nc(S(=O)(=O)c3ccc(C)cc3)c(SCC(N)=O)o2)cc1 | 3% | -20% | u | 25µM* | 29% | -12%
CCNC(=O)CSc1nnc(-c2ccccc2)n1-c1ccc(OCC)cc1 | u | 2% | 27% | 50µM* | 26% | -1%
Cc1nc(SC(C)C(=O)c2c(N)n(C)c(=O)n(C)c2=O)c2c(C)c(C)sc2n1 (configuration not stated) | -10% | -29% | u | 7.1µM* | 12% | u
COc1ccc(S(=O)(=O)NC(C)C(=O)Nc2ccccc2F)cc1 (configuration not stated) | -2% | -20% | -29% | 40µM* | 19% | -4%
CC(=O)C1=C(O)C(=O)N(c2ccc(Br)cn2)C1c1ccc(Br)cc1 (configuration not stated) | u | -16% | 0% | 56µM* | -13% | 22µM*
O=C1C2C3C=CC(C2C(=O)N1c1ccc(O)cc1)C1C2C(=O)N(c4ccc(O)cc4)C(=O)C2C31 (configuration not stated) | -24% | -9% | 0% | 50µM* | 27% | -15%
CCOc1cc(/C=C2\C(=N)N3N=CSC3=NC2=O)ccc1OS(=O)(=O)c1ccccc1 | 0% | 24µM* | 0% | 12% | 8% | -23%
Cc1ccc(S(=O)(=O)NN=C2CCN(Cc3ccccc3)CC2)cc1 | 0% | -8% | -30% | 18%[59 µM] | 33% | -4%
Cc1ccc(S(=O)(=O)NC(C)C(=O)Nc2cccc([N+](=O)[O-])c2)cc1 (configuration not stated) | -24% | -6% | -3% | u | 6% | -15%
Cc1ccc(S(=O)(=O)N2CCN(C(=O)c3ccco3)CC2)cc1C | 5% | -5% | 34% | 5%[2.33 µM] | 51% | -3%
CC1=C(C#N)C(=O)OC(C)(C)C1 | 9% | -21% | 0% | 13µM* | 38% | 5%
CC(C)Cc1cc(C(=O)N(C)C2CCCN(Cc3ccccc3F)C2)n(C)n1 (configuration not stated) | -9%[57.1 µM] | -20% | 6% | 89µM* | 54% | -18%
Nc1ccsc1C(=O)N1CCC2(CCC(=O)N(CC3CCCO3)C2)CC1 (configuration not stated) | x | x | 7.9µM* | x | x | x
O=C(Nc1ccc(SC(F)F)cc1)c1cc(-c2cccs2)on1 | -15% | x | 3% | 1%[59 µM] | 6% | -12%
COc1ccc2c(c1)CC/C(=C\c1ccc(OC)c(Cn3nc(C)cc3C)c1)C2=O | u | -21% | 0% | u | 1% | 89µM*
CCCn1nnc(NC(=S)NC(=O)/C=C/c2ccc(Cl)cc2)n1 | -14% | 0% | u | -2% | -2% | -18%
Cc1nc(C)c(C(=O)Nc2ccccc2)s1 | x | -5% | 3% | -8%[59 µM] | 14% | -3%
SMILES | BAZ2B block | PLK1 PBD inh | ALOX12 inh | G9a block | HP1b binding inh | JMJD2A Tudor inh
CCN1c2cc(C(=O)Nc3cccc(C(F)(F)F)c3)ccc2C(=O)N2CCCCC21 (configuration not stated) | x | x | 35% | x | x | x
Cc1ccc(C(=O)N/C(=C/c2ccco2)C(=O)N2CCOCC2)cc1 | 0% | 5% | -17% | u | 19% | 5%
Cc1ccc(NCc2nnc(SCC(=O)Nc3ccccc3)n2CC2CCCO2)c(C)c1 (configuration not stated) | u | -23% | 1% | -11%[59 µM] | -19% | 56µM*
FC(F)(F)c1ccc(CN2CCn3c(nnc3-c3cccnc3)C2)cc1 | x | x | -2%[6.33 µM] | x | x | x
S=C(NCCCc1ccccc1)NC1CCCCC1 | u | -11% | 45µM* | 57% | 30% | -18%
O=C1CSC2(CCN(CCCN3c4ccccc4Sc4ccc(Cl)cc43)CC2)N1 | x | x | x | 18µM* | x | x
N#CCc1ccc(Oc2ncccn2)cc1 | 0% | 17µM* | 0% | 13%[0.501 µM] | 28% | -30%
Cn1c(N)c(C(=O)COC(=O)c2cc(-c3ccccc3)nc3ccccc23)c(=O)n(Cc2ccccc2)c1=O | -10% | 1% | x | u | 9% | -33%
CCN(CCCNC(=O)CCn1c(=O)[nH]c2ccccc2c1=O)c1ccccc1 | -1% | -6% | 43% | 50µM* | 13% | -27%
Cc1cc(O)c(Oc2cc(C)cc(O)c2O)c(O)c1 | u | u | u | 0.89µM* | u | 40µM*
CC(=O)Nc1ccc(C(=O)Nc2nc(-c3cccnc3)cs2)cc1 | -28% | 13µM* | -25% | 4µM* | 29% | -18%
O=C(CC1C[C@H](C(=O)N2CCOCC2)[C@@]2(CCC3CCCC3)c3[nH]c4ccccc4c3CCN2C1=O)NCCc1ccccn1 (some centres not stated) | x | -10% | -3% | x | -5% | -29%
COc1cc2c(cc1OC)CN(Cc1cc(=O)c(OCc3cccc(Cl)c3)co1)CC2 | x | x | 2% | x | x | x
COc1cccc(CNC(=O)CCN2C(=O)[C@@H]3Cc4ccccc4CN3C2=O)c1 | -18% | 27µM* | 6% | 24%[59 µM] | u | u
c1cc2nc(C34CC5CC(CC(C5)C3)C4)[nH]c2cn1 | 50µM* | -4% | -25% | 14µM* | u | 22µM*
